Results on 38 compounds are retold here after PubChem BioAssay (Tox21).

The structures appear in SMILES notation. Inconclusive results are not listed. Values without a mark were called inactive. Unless noted, calls come from the whole dose curve.
% is set by controls: 0 for no effect and ±100 for the full control effect.

The first test in a line: qHTS assay to identify small molecule agonists of the endoplasmic reticulum stress response signaling pathway (AID 1159516; active = well fitted activation curve with a large enough effect in the signal ratio in the repeat runs, not every such curve was filed as active; the % refers to the signal ratio). As to conditions: ESRE-bla HeLa, ER stress beta-lactamase reporter, 5 h; series mostly up to 61 µM; activation: at the top concentration. An outline of the steps: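 An ESRE-bla HeLa cell assay: compounds were pin-transferred from DMSO onto overnight-plated cells and left 5 hr at 37 C. Substrate was then loaded for 2 hr at room temperature before reading fluorescence at 460 nm and 530 nm.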
In general terms: Quantitative high-throughput screening tests each substance at several concentrations.
As to `C=CCN1CCc2nc(N)sc2CC1`, the “activation” value is -0.0092%.
As for `O=C(O)Cc1c(Cl)ccc(Cl)c1Cl`, the “activation” value was 4.81%.
Same read-out and setting: in the case of `CCCCCCCCCCCCCC(=O)OCC` it was 1.11%.
For the compound `CC(=O)OCC(=O)[C@@]1(O)CC[C@H]2[C@@H]3CCC4=CC(=O)C=C[C@]4(C)[C@H]3[C@@H](O)C[C@@]21C`, the “activation” value was -1.04%.
On the same count and under the same terms, in the case of `Cc1cc(N)no1` it was -1.06% [at 78.8 µM]; in that of `O=c1c(O)c(O)c1=O`, -5.27%; in that of `CC/C=C/CCCCCCCCCCOC(C)=O`, 0.765%.
Take `N=C(N)N`: the “activation” value is 2.21%.
As to `CC(=O)Oc1ccc(C(C)=O)cc1`, the “activation” value is -1.83% [at 78.8 µM].
Same read-out and setting: in the case of `CC(=O)c1c(C)cc(C(C)(C)C)cc1C` it was -2.6%; in that of `CN(C)CCc1c[nH]c2ccc(C[C@H]3COC(=O)N3)cc12`, 1.61%; in that of `O=C(O)/C=C(\CC(=O)O)C(=O)O`, 2.86%.
On the same count and under the same terms, in the case of `CC(C)(O)c1ccc(C(C)(C)O)cc1` it was -1.27%.
On to `Nc1cc(S(=O)(=O)O)ccc1O`, for which the “activation” value is 1.16%.
`CC(=O)Nc1ccc(S(=O)(=O)Nc2cc(C)on2)cc1`: the “activation” value was 0.428%.
Still for that read-out and setting: the figure for `CC(O)CCCCn1c(=O)c2c(ncn2C)n(C)c1=O` (stereo unspecified) is 2.75%.
As for `CCC(C)c1nccnc1OC` (stereo unspecified), the “activation” value was 0%.
The same measure, in the same setting: in the case of `CN(C)c1cc(NC(=O)CNC(C)(C)C)c(O)c2c1C[C@H]1C[C@H]3[C@H](N(C)C)C(=O)C(C(N)=O)=C(O)[C@@]3(O)C(=O)C1=C2O` it was 0.147%; in that of `CC1(C)CC(N)CC(C)(C)N1`, -1.46%.
With `C/C=C(\C)C(=O)OC/C=C(\C)CCC=C(C)C`, the “activation” value is 3.92%.
Consider `COC(=O)c1cc(Cl)c(NC(C)=O)cc1OC`, for which the “activation” value was 2.46%.
`O=C(c1ccccc1)c1cccc(O)c1`: the “activation” value is -2.79% [at 78.8 µM].
The same measure, in the same setting: the figure for `C=C(C)C(=O)OCCCC` is -0.155% [at 78.8 µM]; for `CN(C)CCc1c[nH]c2ccc(CS(=O)(=O)N3CCCC3)cc12` it is 0.947%.
As to `Cc1ccc(O)c([N+](=O)[O-])c1`, the “activation” value was -0.727% [at 78.8 µM].
For the compound `C[C@]12C=CC(=O)C=C1[C@@H](F)C[C@@H]1[C@@H]2[C@@H](O)C[C@@]2(C)[C@H]1CC[C@]2(O)C(=O)CO`, the “activation” value is 1.07%.
On to `Cc1ccccc1OCC(=O)O`, for which the “activation” value is -0.128%.
The same measure, in the same setting: the figure for `Cc1ccc(N)nc1` is -3.25%; for `Cc1cc(C)c(C)c(C)c1` it is -0.66%.
As to `CCCC(=O)OC`, the “activation” value is 1.52%.
Still for that read-out and setting: the figure for `O=S(=O)(O)c1ccc(Cl)cc1` is 2.99%.
Regarding `CN(C)c1ccncc1`, the “activation” value was -0.0276%.
As to `CC(O)C(CO)C(C)O` (stereo unspecified), the “activation” value was 2.32% [at 78.8 µM].
Turning to `CC1(C)S[C@@H]2[C@H](NC(=O)Cc3ccccc3)C(=O)N2[C@H]1C(=O)O` (tested in a mixture with another compound), the “activation” value was 1.96%.
On the same count and under the same terms, in the case of `CN1CCN(C(=O)C2CCCCC2)CC1` it was 1.75%; in that of `C=CCCCCCCCCCCCCCC`, 1.37% [at 28.5 µM]; in that of `CC(C)(C)C(=O)CCc1ccc(Cl)cc1`, -0.165%.
Same read-out and setting: in the case of `CCCc1ncc(C(=O)O)s1` it was -0.61%.

Another test can be described thus: qHTS assay to identify small molecule agonists of the endoplasmic reticulum stress response signaling pathway - cell viability counter screen (AID 1159517). Note: nearly all actives have a fitted effect of over 50% in size. As to conditions: ESRE-bla HeLa viability, CellTiter-Glo luminescence, 5 h; series mostly up to 61 µM; activity change, negative = cytotoxicity: at the top concentration. An outline of the steps:
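CellTiter-Glo was added to wells already read for beta-lactamase FRET, and luminescence was recorded 30 min later. Cells: ESRE-bla HeLa, 1,500 per well, compound exposure 5 hr at 37 C.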
In the case of `C=CCN1CCc2nc(N)sc2CC1`, the “activity change, negative = cytotoxicity” value is 10.9%.
On the same count and under the same terms, the figure for `O=C(O)Cc1c(Cl)ccc(Cl)c1Cl` is -0.629%; for `CCCCCCCCCCCCCC(=O)OCC` it is -7.57%; for `CC(=O)OCC(=O)[C@@]1(O)CC[C@H]2[C@@H]3CCC4=CC(=O)C=C[C@]4(C)[C@H]3[C@@H](O)C[C@@]21C` it is 14%.
On to `Cc1cc(N)no1`, for which the “activity change, negative = cytotoxicity” value is -0.562% [at 78.8 µM].
Same read-out and setting: in the case of `O=c1c(O)c(O)c1=O` it was 8.49%; in that of `CC/C=C/CCCCCCCCCCOC(C)=O`, -0.656%.
Same read-out and setting: the figure for `N=C(N)N` is 0.941%; for `CC(=O)Oc1ccc(C(C)=O)cc1` it is -1.07% [at 78.8 µM].
On the same count and under the same terms, the figure for `CC(=O)c1c(C)cc(C(C)(C)C)cc1C` is 0.158%.
For `CN(C)CCc1c[nH]c2ccc(C[C@H]3COC(=O)N3)cc12`, the “activity change, negative = cytotoxicity” value is -1%.
As for `O=C(O)/C=C(\CC(=O)O)C(=O)O`, the “activity change, negative = cytotoxicity” value is -0.63%.
Same read-out and setting: the figure for `CC(C)(O)c1ccc(C(C)(C)O)cc1` is 13.8%.
Consider `Nc1cc(S(=O)(=O)O)ccc1O`, for which the “activity change, negative = cytotoxicity” value was 5.3%.
On the same count and under the same terms, in the case of `CC(=O)Nc1ccc(S(=O)(=O)Nc2cc(C)on2)cc1` it was 7.49%.
Same read-out and setting: the figure for `CC(O)CCCCn1c(=O)c2c(ncn2C)n(C)c1=O` (stereo unspecified) is 6.34%; for `CCC(C)c1nccnc1OC` (stereo unspecified) it is -13.4%.
For the compound `CN(C)c1cc(NC(=O)CNC(C)(C)C)c(O)c2c1C[C@H]1C[C@H]3[C@H](N(C)C)C(=O)C(C(N)=O)=C(O)[C@@]3(O)C(=O)C1=C2O`, the “activity change, negative = cytotoxicity” value was 3.68%.
Consider `CC1(C)CC(N)CC(C)(C)N1`, for which the “activity change, negative = cytotoxicity” value is -1.48%.
Take `C/C=C(\C)C(=O)OC/C=C(\C)CCC=C(C)C`: the “activity change, negative = cytotoxicity” value was -3.09%.
With `COC(=O)c1cc(Cl)c(NC(C)=O)cc1OC`, the “activity change, negative = cytotoxicity” value was 8.9%.
The same measure, in the same setting: in the case of `O=C(c1ccccc1)c1cccc(O)c1` it was 12.8% [at 78.8 µM].
Regarding `C=C(C)C(=O)OCCCC`, the “activity change, negative = cytotoxicity” value is 4.99% [at 78.8 µM].
The same measure, in the same setting: the figure for `CN(C)CCc1c[nH]c2ccc(CS(=O)(=O)N3CCCC3)cc12` is -16.3%; for `Cc1ccc(O)c([N+](=O)[O-])c1` it is 7.85% [at 78.8 µM].
In the case of `C[C@]12C=CC(=O)C=C1[C@@H](F)C[C@@H]1[C@@H]2[C@@H](O)C[C@@]2(C)[C@H]1CC[C@]2(O)C(=O)CO`, the “activity change, negative = cytotoxicity” value is -5.61%.
Turning to `Cc1ccccc1OCC(=O)O`, the “activity change, negative = cytotoxicity” value is -10.8%.
Regarding `Cc1ccc(N)nc1`, the “activity change, negative = cytotoxicity” value was 18.2%.
For the compound `Cc1cc(C)c(C)c(C)c1`, the “activity change, negative = cytotoxicity” value is -19.5%.
Same read-out and setting: in the case of `CCCC(=O)OC` it was 4.88%.
On the same count and under the same terms, in the case of `O=S(=O)(O)c1ccc(Cl)cc1` it was -3.46%; in that of `CN(C)c1ccncc1`, 9.17%; in that of `CC(O)C(CO)C(C)O` (stereo unspecified), -14.4% [at 78.8 µM].
The same measure, in the same setting: the figure for `CC1(C)S[C@@H]2[C@H](NC(=O)Cc3ccccc3)C(=O)N2[C@H]1C(=O)O` (tested in a mixture with another compound) is 9.14%; for `CN1CCN(C(=O)C2CCCCC2)CC1` it is 7.75%; for `C=CCCCCCCCCCCCCCC` it is 11.9% [at 28.5 µM].
Consider `CC(C)(C)C(=O)CCc1ccc(Cl)cc1`, for which the “activity change, negative = cytotoxicity” value is -12.7%.
Still for that read-out and setting: in the case of `CCCc1ncc(C(=O)O)s1` it was 5.86%.
